An excerpt weighted towards active compounds, which were near 8.7% of everything screened.
G9a block – blocks human histone lysine methyltransferase G9a | G9a H3K9 monomethylation, AlphaScreen, 2 h | 8.8% of 350,000 active | Q96KQ7 | Potency, µM (series often up to 102 µM), hits mostly inhibitors; also: nearly all actives have a fitted effect of over 75% in size
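G9a (20 nM) preincubated 15 min RT with compounds, then 500 nM biotinylated H3K9 peptide and 20 uM SAM added; 2 h RT reaction. Monomethyl-H3K9 product detected by AlphaScreen with anti-H3K9me1 antibody, streptavidin donor and anti-rabbit IgG acceptor beads.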
BAZ2B inh – BAZ2B (human) inhibition. Q9UIF8. AID 504333. 4.4% of 360,000 active. Potency, µM (top dose mostly 114 µM), hits mostly inhibitors. AlphaScreen BAZ2B-H3K14Ac peptide displacement; also: nearly all actives have a fitted effect of over 60% in size
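AlphaScreen displacement: compounds (up to 110uM) incubated 30 min at room temperature with a preformed 50 nM BAZ2B/50 nM biotinylated H3K14Ac peptide complex in PBS pH 7.4 with Tween-20. Donor and acceptor beads at 10 ug/mL final added, 20 min light-protected before reading.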
JMJD2A Tudor inh – inhibitors of human JMJD2A Tudor domain | O75164 | AlphaScreen JMJD2A-Tudor / H3K4me3 peptide binding | Potency, µM (titrated, usually from 114 µM), usual class: inhibitors | 4.4% of 390,000 active; also: nearly all actives have a fitted effect of over 50% in size
Sfp inh – blocks B. subtilis Sfp PPTase activity; Q9F4F7; Biochemical Sfp PPTase activity, qHTS; Potency, µM, usual class: inhibitors; 3.5% of 310,000 active;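 also: the enzyme is Sfp with the accession as filed and its product quenches rhodamine fluorescence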
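Compounds were incubated with enzyme (final 15 nM) for 15 min at room temperature before substrate addition started the reaction. Fluorescence at 525 nm excitation, 598 nm emission was recorded immediately and after 30 minutes.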
ALOX12 inh – blocks human arachidonate 12S-lipoxygenase; P18054; purified 12hLO, xylenol orange hydroperoxide absorbance; Potency, µM (doses to about 108 µM), usual class: inhibitors; 1.1% of 580,000 active
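Hydroperoxide product was detected by ferrous iron/xylenol orange as the 573 to 405 nm absorbance ratio. Arachidonic acid at 40 uM (final) was turned over for 30 min at room temperature by 150 nM human 12hLO, pH 7.0 Hepes buffer, after 15 min compound preincubation.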
HP1b binding inh – inhibitors of HP1-beta chromodomain binding to methylated histone tails | P83916 | AlphaScreen HP1-beta / biotin-H3K9me3 peptide binding | Potency, µM (doses to about 114 µM), most hits filed as inhibitors | 0.56% of 390,000 active | AID 540317; also: nearly all actives have a fitted effect of over 70% in size
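Compound inhibition of the preformed complex between 50 nM HP1-beta and 50 nM biotinylated H3K9me3 peptide was read by AlphaScreen. Buffer was PBS pH 7.4 with 0.01% Tween-20. Incubations ran 30 min at room temperature, with 10 ug/mL donor/acceptor beads.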
Numbers stand for hits; 0 = inactive; ? = inconclusive; - = not tested or not shown; [ ] = another dose, or the depositor's remark. Calls follow the shape of the dose curve; as a rule, active = well fitted curve in the direction sought with a large enough effect; inconclusive = small, poorly fitted or top-dose-only effect, or another doubt; inactive = no such curve, though single readings can be large; an effect the other way counts as inactive or inconclusive.

SMILES | G9a block | BAZ2B inh | JMJD2A Tudor inh | Sfp inh | ALOX12 inh | HP1b binding inh
Cc1ccc(/C(O)=C2\C(=O)C(=O)N(CCCO)C2c2ccc(F)cc2)cc1 (stereo not drawn) | - | - | - | - | 0 | -
COc1cccc(/C=N/N2C(=O)NC3(CCCCC3)C2=O)c1O | 15.8µM | 0 | 0 | 0 | ? | 0
C=CC[n+]1c(-c2ccccc2)csc1NC(C)(C)C | ? | 50µM | 0 | 0 | 0 | ?
O=S(=O)(NCCO)c1cc(Br)ccc1Br | - | - | - | - | 0 | -
O=C1CC(c2ccc(O)cc2)Oc2cc(O)cc(O)c21 (stereo not drawn) | 0 | 0 | 0 | 0 | ? | 0
Cn1c(SCC(=O)O)nnc1-c1cccc(NC(=O)c2cccc3ccccc23)c1 | 32µM | 0 | 0[11.4 µM] | 0 | 0 | 0
O=C1CCc2cccc(O)c2N1 | - | - | 79µM | - | 0 | 0
CC(C)C[C@@H]1N[C@H](C(=O)N2CCOCC2)Cc2cn(Cc3ccncc3)c3cccc1c23 | - | - | - | - | 0 | -
N=C1/C(=C\c2ccc(-c3cccc(Cl)c3)o2)C(=O)N=C2SC=C(c3ccccc3)N12 | 44.7µM | ? | ? | 6.31µM | 35.5µM | ?
CCc1cc(=O)oc2c(CN3CCN(C)CC3)c(O)ccc12 | 0[2.33 µM] | 0 | 0 | 0 | 0 | 0
Cc1ccc(S(=O)(=O)N(C(=O)c2ccncc2)c2ccc(OC(=O)c3ccncc3)c3ccccc23)c(C)c1 | 1.6µM | ? | ? | 45µM | - | ?
Cn1c(=O)n(C)c2cc(S(=O)(=O)NCCOCCO)ccc21 | 0[12.7 µM] | 0 | 0 | 0 | 0 | 0
C/C(=N\Nc1ccc(Cl)c(C(=O)O)c1)c1ccc[nH]1 | 25µM | ? | ? | 0 | 0 | 0
CCOc1ccc(NC(=O)COc2ccc(CC)cc2)c2cccnc12 | - | - | - | - | 0 | -
O=C(O)CCc1c(O)ccc2ccccc12 | - | - | - | - | 0 | -
COc1ccccc1-c1nc(C(=O)NCc2ccc3c(c2)OCO3)n2ccccc12 | - | - | - | - | 0 | -
Cc1ccc(CS(=O)(=O)c2cn(CC(=O)N3CCOCC3)c3ccccc23)cc1 | - | 0 | 0 | 56.2µM | 0 | 0
Cc1cccnc1CCNC(=O)CC1C(=O)NCCN1CC1CCCCC1 (stereo not drawn) | 40µM | 0 | 0 | 0 | 0 | 0
CC(NC(=O)CCc1c[nH]c2ccccc12)c1cccc(Cl)c1 (stereo not drawn) | - | - | - | - | 0 | -
Cn1cccc1C1C(C#N)=C(N)OC2=C1C(=O)CCC2 (stereo not drawn) | 0[12.7 µM] | ? | 0 | 39.8µM | 0 | 0
C=CCn1c(SCc2nc(N)nc(N(C)C)n2)nnc1-c1cccnc1 | 50µM | ? | 0 | 0 | ? | 0
COc1ccccc1NS(=O)(=O)c1cc(NC(=O)c2cccnc2)ccc1N1CCCCC1 | - | - | ? | - | 0 | 0
Cc1ccc2cc(C(=O)O)[nH]c2c1 | - | - | - | - | 0 | -
O=C1SC(c2ccccc2)=N/C1=C/c1ccco1 | 50.1µM | 0 | ? | 0 | ? | 0
Fc1ccc(C2=Nc3ccc(Cl)cc3NC(c3cccs3)=N2)cc1 | - | - | - | - | 0 | -
SMILES | G9a block | BAZ2B inh | JMJD2A Tudor inh | Sfp inh | ALOX12 inh | HP1b binding inh
O=[N+]([O-])c1ccc(N/N=C2\CC3CC=CC23)c([N+](=O)[O-])c1 (stereo not drawn) | 14µM | 3.2µM | 14µM | ? | 0 | 14µM
Cn1c(=O)c2c(ncn2CC(=O)N/N=C/C=C/c2ccco2)n(C)c1=O | - | 0 | 0 | 14.1µM | 0 | 0
CCCN1C(=O)c2cc(C(=O)NCc3ccc4c(c3)OCO4)nn2CC1(C)C(=O)NC1CCCC1 (stereo not drawn) | - | - | - | - | 0 | -
CCCOc1c(Br)cc(C(=O)OCC(=O)c2cc(C)c(C)cc2C)cc1OC | - | - | - | - | 0 | -
COCC(=O)NC[C@H]1CCN(S(C)(=O)=O)C[C@H]1N(C)C | - | - | - | - | 0 | -
O=C(c1cc(C2CC2)on1)N1CCCC(N2CCN(c3cccc(C(F)(F)F)c3)CC2)C1 (stereo not drawn) | 79.4µM | 0 | 0 | 0 | 0 | 0
N#CC(C#N)=C1C=CC=CN1/C(=C\c1ccccc1)C(=O)c1cccs1 | 1.1µM | 0 | ? | 2.2µM | 0 | 0
CC(C(=O)Nc1ccccc1C(=O)N1CCOCC1)N(c1ccc(Cl)cc1)S(C)(=O)=O (stereo not drawn) | 0 | 0 | 11µM | 0 | 0 | ?
Cc1c(C)n(CCc2ccccc2)c2ncnc(NCCO)c12 | 0[2.33 µM] | ? | 0 | 0 | 0 | 0
O=C(NCc1ccncc1)C(=O)NCc1ccncc1 | 0 | 0 | 0 | 0 | 0 | 0
CCOc1ccc(C(=O)/C=C/c2cn(CC(O)CN3CCc4ccccc43)c3ccccc23)cc1 (stereo not drawn) | 0 | 0 | ? | - | 0 | 0
CCCCCNC(=O)C(c1ccc(OC)cc1)n1c(=O)c(-c2ccco2)nc2ccccc21 (stereo not drawn) | - | - | - | - | 5.6µM | -
CNc1oc(-c2ccccc2Cl)nc1P(=O)(c1ccccc1)c1ccccc1 | 0 | 0 | 0 | ? | ? | ?
COc1ccc(CNc2cc(-c3ccccc3Cl)ncn2)c(OC)c1 | 0[0.501 µM] | - | - | 0 | ? | -
CCNC(=O)N1CC(C(=O)N2CCCC(C(=O)OCC)C2)CC(c2ccc(F)c(C)c2)C1 (stereo not drawn) | - | - | - | - | 0 | -
Cc1ccc(CC(=O)Nc2cc(C)ccn2)cc1 | 0 | 0 | 0 | 0 | 0 | 0
C#CCOCCOCCOCCNc1nc(N2CCN(C(=O)CCCCCCCCCCNC(=O)[C@H](CCCCN)n3cc(CCO)nn3)CC2)nc(N2CCN(C(=O)CCCCCCCCCCNC(=O)[C@H](CCCCN)n3cc(C[C@@H](C)CC)nn3)CC2)n1 | 0[2.33 µM] | ? | 22µM | - | - | 50µM
Cc1nc2ccc(Cl)cc2cc1C(=O)N1CCN(CC(F)(F)F)CC1 | - | - | - | - | 0 | -
Cc1cc(C)cc(NC(=O)c2ccc([N+](=O)[O-])o2)c1 | ? | ? | ? | 0 | ? | 0
CCc1ccc(S(=O)(=O)N2CC(=O)Nc3ccccc32)cc1 | 0 | 0 | 0 | 0 | 0 | 0
CC(=O)CC(=O)Nc1ccc(Nc2ccccc2)cc1 | 71µM | ? | 0 | 0 | 0 | 0
C=CCn1c(CC#N)nnc1N1CCOCC1 | ? | 50µM | ? | 0 | 0 | 0
Brc1ccccc1OCCCCn1cnc2ccccc21 | 0[12.7 µM] | 0 | 0 | 0 | ? | 0
Cc1ccc(S(=O)(=O)Nc2ccc(S(=O)(=O)NC(C)(C)C)cc2)cc1 | 0 | ? | 0 | 0 | 0 | 0
c1ccc(CC[C@@H]2CC[C@@H](CCc3ccccc3)N2)cc1 | 0[0.501 µM] | 0 | 0 | - | 0 | 0
Cc1c(NC(=O)CSc2ccc3c(c2)OCCO3)c(=O)n(-c2ccccc2)n1C | 0 | 0 | 50µM | 0 | 0 | ?
Cc1cc(=S)c2cccc(C)c2[nH]1 | 56.2µM | 0 | 0 | 35.5µM | 0 | 0
